For 11 molecules, Percent Effect results are on record in ChEMBL document CHEMBL3988442, “University of Dundee, Small-Polar-MMV Screening Library” (2021).

For some of these results: Entries with a potency or affinity are not part of this list.

Parameters in all cases: scale not given: direction of the effect not stated beside the values
The target in experiment [1] is Protein translocase subunit SecA (Escherichia coli (strain K12)) (UniProt P10408). Kind of experiment: Assay to Identify E. coli SecA ATPase Inhibitors. Format: functional. The following applies: 30 µM.
Chain of Protein translocase subunit SecA (Escherichia coli (strain K12)) (P10408 whole entry): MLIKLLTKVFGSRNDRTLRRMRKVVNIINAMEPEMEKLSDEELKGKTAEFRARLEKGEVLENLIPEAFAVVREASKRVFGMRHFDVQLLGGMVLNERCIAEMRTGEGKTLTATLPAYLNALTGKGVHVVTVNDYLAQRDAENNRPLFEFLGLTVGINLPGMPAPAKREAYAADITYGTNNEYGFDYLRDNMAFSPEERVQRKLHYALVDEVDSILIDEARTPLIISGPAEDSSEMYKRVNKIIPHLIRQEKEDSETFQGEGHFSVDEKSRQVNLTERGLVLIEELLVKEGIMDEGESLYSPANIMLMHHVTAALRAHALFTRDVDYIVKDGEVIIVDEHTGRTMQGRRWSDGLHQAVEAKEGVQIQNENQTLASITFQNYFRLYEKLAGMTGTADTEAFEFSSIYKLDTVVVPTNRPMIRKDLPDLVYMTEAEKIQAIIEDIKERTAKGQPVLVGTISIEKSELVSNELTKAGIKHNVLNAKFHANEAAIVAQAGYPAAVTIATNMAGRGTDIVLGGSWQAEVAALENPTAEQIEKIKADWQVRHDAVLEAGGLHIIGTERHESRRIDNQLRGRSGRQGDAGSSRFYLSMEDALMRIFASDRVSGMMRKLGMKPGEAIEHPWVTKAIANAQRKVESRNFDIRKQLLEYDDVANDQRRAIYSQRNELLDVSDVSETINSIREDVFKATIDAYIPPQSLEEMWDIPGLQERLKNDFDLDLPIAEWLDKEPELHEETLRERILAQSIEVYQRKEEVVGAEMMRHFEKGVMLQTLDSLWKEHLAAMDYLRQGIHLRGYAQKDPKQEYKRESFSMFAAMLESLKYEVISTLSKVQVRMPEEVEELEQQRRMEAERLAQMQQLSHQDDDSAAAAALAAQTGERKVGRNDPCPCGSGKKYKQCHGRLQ
For experiment [2], the target named is T1, Ubiquitin-activating enzyme e1, putative (Leishmania donovani (strain BPK282A1)) (UniProt E9BSI1).
T1 sequence (whole entry): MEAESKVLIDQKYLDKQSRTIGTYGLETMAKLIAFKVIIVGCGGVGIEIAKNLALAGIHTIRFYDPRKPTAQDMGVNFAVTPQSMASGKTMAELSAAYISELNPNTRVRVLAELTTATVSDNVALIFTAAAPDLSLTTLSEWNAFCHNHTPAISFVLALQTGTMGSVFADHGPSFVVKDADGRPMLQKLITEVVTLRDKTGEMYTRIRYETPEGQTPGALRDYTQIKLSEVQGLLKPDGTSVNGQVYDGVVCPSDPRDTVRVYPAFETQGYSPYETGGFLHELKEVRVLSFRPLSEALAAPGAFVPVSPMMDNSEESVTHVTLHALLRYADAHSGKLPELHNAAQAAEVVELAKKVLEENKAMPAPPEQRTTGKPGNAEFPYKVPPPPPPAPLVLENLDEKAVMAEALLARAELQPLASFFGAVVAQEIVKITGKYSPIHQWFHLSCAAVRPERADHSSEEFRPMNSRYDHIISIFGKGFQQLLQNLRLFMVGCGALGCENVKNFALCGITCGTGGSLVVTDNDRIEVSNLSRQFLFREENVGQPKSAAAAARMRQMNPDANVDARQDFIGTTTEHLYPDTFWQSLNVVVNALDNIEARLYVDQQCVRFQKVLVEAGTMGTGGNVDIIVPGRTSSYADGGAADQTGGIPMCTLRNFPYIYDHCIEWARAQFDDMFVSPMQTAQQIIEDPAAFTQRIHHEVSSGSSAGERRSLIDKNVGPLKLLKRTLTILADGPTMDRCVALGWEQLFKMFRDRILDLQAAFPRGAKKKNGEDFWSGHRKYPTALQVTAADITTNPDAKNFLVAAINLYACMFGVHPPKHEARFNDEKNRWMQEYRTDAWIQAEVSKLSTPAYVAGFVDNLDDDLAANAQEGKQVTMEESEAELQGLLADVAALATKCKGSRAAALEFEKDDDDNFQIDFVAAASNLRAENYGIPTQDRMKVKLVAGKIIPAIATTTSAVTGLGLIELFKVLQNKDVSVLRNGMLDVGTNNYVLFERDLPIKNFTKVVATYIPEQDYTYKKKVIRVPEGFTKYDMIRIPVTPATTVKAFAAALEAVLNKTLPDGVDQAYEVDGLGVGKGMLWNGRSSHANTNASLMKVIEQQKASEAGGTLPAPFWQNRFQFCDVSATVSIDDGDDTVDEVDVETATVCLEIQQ
Nature of the experiment: Leishmania donovani Ubiquitin Activating Enzyme (LdE1). Format: functional. The settings on record: 30 µM.

Experiment [3] has as its target AMP-activated protein kinase, AMPK (Homo sapiens) (UniProt P54646+O43741+P54619+Q9UGJ0+Q9Y478+Q13131+Q9UGI9). Nature of the experiment: AMP-dependent Kinase enzyme assay. An in vitro enzyme assay that detects ADP turnover that is directly proportional to AMPK activity. This uses naive AMPK that is activated during the assay with MK-8722. Format: functional. The following applies: 30 µM.

Experiment [4] concerns the target Sialic acid-binding Ig-like lectin 9 (Homo sapiens) (UniProt Q9Y336). Nature of the experiment: Hs-Siglec9 ALPHAscreen SOP 20170721. The following applies: 10 µM.
In another experiment the test system is Trypanosoma cruzi. Kind of experiment: Trypanosoma cruzi phosphomannomutase and mannose-1-phosphate guanylyltransferase assay. Format: functional. The following applies: 10 µM.
The target in experiment [5] is T2, Arginase-2, mitochondrial (Homo sapiens) (UniProt P78540).
T2 sequence (whole entry): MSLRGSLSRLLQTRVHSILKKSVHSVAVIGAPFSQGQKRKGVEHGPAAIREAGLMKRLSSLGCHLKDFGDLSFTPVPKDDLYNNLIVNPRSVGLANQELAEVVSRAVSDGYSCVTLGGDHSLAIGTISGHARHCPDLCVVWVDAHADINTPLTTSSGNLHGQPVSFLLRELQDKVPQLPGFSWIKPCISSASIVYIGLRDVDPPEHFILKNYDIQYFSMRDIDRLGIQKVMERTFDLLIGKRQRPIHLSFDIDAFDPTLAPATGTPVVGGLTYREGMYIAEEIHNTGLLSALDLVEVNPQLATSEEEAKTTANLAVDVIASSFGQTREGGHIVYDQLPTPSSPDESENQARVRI
Nature of the experiment: in vitro enzyme assay to detect the production of urea directly proportional to the activity of Arginase II. Note: in the data most compounds retested in dose-response had high values. The following applies: 33.3 µM. Format: functional.

Experiment [6] concerns the target T3, Proteasome subunit beta (Trypanosoma cruzi) (UniProt O96673).
T3 sequence (whole entry): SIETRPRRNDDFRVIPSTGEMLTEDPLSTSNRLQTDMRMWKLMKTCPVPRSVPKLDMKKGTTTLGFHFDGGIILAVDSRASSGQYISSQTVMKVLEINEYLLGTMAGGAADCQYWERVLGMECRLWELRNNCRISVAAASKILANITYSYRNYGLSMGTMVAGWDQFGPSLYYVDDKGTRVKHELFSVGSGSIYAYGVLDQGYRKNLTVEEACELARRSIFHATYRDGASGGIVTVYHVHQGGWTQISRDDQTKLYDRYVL
Nature of the experiment: Trypanosoma cruzi proteasome chymotrypsin-like activity (TcProtChymo) assay. Note: in the data most compounds retested in dose-response had high values. It is filed as functional. The following applies: 9.37 µM.

The species named for a further experiment is Homo sapiens. Nature of the experiment: To identify inhibition of the IFN signalling (Jak-Stat) pathway via expression of an eGFP reporter gene under the control of an IFN-stimulated response element (ISRE) containing MxA promoter. The following applies: 30 µM. It is filed as functional.
Experiment [7] has as its target T4, Tyrosyl-tRNA synthetase, putative (Trypanosoma cruzi (strain CL Brener)) (UniProt Q4DSP6).
T4 sequence (whole entry): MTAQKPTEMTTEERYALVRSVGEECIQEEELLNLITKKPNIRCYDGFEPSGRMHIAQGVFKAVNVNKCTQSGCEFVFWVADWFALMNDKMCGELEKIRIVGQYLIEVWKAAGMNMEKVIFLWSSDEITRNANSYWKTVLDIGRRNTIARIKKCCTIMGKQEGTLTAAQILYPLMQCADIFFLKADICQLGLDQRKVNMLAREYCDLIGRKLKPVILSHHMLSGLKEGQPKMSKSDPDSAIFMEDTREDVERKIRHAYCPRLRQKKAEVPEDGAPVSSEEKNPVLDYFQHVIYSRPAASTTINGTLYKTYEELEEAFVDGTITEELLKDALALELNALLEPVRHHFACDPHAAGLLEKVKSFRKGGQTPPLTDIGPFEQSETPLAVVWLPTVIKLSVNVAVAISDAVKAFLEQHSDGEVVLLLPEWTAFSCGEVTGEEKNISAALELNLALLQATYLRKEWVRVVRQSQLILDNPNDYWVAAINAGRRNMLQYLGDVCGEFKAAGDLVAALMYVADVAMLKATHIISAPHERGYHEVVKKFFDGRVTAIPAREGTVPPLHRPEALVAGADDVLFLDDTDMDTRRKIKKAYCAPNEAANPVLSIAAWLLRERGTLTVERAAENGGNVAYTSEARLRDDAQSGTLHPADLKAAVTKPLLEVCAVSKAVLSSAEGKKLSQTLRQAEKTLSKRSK
Kind of experiment: Trypanosoma cruzi tyrosyl tRNA synthetase (TcYRS) _High Tyrosine SOP. Note: in the data most compounds retested in dose-response had high values. Format: functional. The settings on record: 30 µM.

The target in experiment [8] is T4, Tyrosyl-tRNA synthetase, putative (Trypanosoma cruzi (strain CL Brener)). Nature of the experiment: Trypanosoma cruzi tyrosyl tRNA synthetase (TcYRS) SOP. It is filed as functional. The settings on record: 30 µM.
The target of experiment [9] is Chromo domain-containing protein 1 (Saccharomyces cerevisiae (strain ATCC 204508 / S288c) (Baker's yeast)) (UniProt P32657). Kind of experiment: ScCHD-1 Enzyme Inhibition Assay. Note: in the data most compounds retested in dose-response had high values. It is filed as functional. The settings on record: 30 µM.
Chain of Chromo domain-containing protein 1 (Saccharomyces cerevisiae (strain ATCC 204508 / S288c) (Baker's yeast)) (P32657 whole entry, the tested form may be a part): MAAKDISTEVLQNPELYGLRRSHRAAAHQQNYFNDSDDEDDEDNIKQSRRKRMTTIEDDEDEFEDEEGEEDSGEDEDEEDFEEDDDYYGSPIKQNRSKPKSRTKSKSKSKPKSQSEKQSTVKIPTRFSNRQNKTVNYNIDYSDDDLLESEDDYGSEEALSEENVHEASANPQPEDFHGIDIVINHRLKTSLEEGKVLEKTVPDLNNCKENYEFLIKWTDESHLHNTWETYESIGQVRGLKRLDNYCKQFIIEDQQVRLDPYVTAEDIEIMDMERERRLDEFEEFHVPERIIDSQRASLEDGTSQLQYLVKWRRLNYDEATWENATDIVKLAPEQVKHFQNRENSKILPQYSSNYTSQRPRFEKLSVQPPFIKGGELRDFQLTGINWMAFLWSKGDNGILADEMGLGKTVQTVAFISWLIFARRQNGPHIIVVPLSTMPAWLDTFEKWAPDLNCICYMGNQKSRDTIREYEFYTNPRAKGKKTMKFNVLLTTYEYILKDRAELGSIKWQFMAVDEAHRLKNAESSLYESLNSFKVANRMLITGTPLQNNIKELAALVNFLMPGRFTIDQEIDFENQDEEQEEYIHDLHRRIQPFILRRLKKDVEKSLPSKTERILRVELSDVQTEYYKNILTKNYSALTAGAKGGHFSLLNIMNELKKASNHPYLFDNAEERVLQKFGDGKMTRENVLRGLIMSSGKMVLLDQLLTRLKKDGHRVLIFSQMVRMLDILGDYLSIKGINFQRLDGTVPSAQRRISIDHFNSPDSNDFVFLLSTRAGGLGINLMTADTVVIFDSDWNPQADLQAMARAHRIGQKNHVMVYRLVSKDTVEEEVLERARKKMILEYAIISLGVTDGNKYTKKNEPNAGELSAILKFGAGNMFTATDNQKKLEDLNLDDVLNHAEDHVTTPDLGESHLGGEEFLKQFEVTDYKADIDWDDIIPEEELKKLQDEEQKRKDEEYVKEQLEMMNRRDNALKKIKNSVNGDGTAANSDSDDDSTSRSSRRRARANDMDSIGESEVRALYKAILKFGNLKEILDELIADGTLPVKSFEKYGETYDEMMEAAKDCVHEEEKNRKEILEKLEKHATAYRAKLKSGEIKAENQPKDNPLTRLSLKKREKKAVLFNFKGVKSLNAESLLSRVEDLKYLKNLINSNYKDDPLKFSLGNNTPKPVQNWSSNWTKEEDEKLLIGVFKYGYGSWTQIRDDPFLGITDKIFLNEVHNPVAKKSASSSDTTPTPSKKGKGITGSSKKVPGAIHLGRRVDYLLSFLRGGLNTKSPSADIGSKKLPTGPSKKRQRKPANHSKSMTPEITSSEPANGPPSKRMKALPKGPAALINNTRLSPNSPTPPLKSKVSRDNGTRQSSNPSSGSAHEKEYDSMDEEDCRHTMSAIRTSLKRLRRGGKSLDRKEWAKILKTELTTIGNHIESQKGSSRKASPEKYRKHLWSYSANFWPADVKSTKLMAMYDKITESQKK

Chain of Sialic acid-binding Ig-like lectin 9 (Homo sapiens) (Q9Y336 whole entry): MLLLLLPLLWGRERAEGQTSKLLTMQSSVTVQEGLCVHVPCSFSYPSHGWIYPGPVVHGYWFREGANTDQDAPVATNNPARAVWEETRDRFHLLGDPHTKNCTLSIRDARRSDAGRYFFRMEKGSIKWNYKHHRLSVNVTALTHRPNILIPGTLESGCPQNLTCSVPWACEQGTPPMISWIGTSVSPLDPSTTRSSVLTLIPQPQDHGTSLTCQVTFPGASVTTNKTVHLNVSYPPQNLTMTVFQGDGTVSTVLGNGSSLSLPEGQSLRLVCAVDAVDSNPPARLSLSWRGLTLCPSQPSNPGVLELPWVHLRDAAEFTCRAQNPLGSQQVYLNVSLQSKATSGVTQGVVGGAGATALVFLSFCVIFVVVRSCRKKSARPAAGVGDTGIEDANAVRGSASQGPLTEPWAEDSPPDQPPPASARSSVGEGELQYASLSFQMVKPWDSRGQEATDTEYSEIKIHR

For `CN(Cc1cnn(-c2ccccc2)n1)CC1CCCN1c1cccnn1` (stereo unspecified), the Percent Effect in [1] was -3.33%; in [2] it was -36.8%; in experiment [3], 3.24%; in experiment [4], 7.96%; with Trypanosoma cruzi, 5.7%; in experiment [5], 0.36%. In addition, the Percent Effect was -3.98% in experiment [6]; 8.95% in the experiment filed under Homo sapiens; 8.37% in experiment [7]; 13.6% in experiment [8]; 1.47% in experiment [9].
As for `Cc1ncsc1C(=O)NC1CCN(Cc2ccc(C#N)cc2)CC1`, the Percent Effect in experiment [1] is -4.4%; in experiment [2], 18.2%; in experiment [3] it was 0.609%; in experiment [4], 12.4%; in the experiment with Trypanosoma cruzi it was 1.12%; in experiment [5] it was -2.49%. In addition, the Percent Effect was 5.74% in [6]; 32.5% in the experiment filed under Homo sapiens; 3.88% in experiment [7]; 12.2% in experiment [8]; -7.46% in [9].
As to `CC(C)CN1C[C@H]2CCN(Cc3cccnc3)CC[C@H]2S1(=O)=O`, the Percent Effect in experiment [1] is -4.38%; in experiment [2], 8.11%; in experiment [3], 2.04%; in [4], -0.964%; with Trypanosoma cruzi, -2.05%; in [5], -5.41%. In addition, the Percent Effect in experiment [6] worked out at 16.2%; in the experiment listed under Homo sapiens, 21.9%; in [7], 1.08%; in [8], 5.13%; in [9] it was 1%.
With `CC(=O)N1CCC(c2cncc(Oc3ccccc3)n2)CC1`, the Percent Effect is -10% in experiment [1]; 0% in [2]; 9.22% in experiment [3]; -2.36% in experiment [4]; -4.33% in the experiment on Trypanosoma cruzi; -1.17% in [5]. The Percent Effect in experiment [6] is 8.19%; in the experiment filed under Homo sapiens, 14%; in experiment [7], -1.06%; in experiment [8], 3.85%; in [9], -3.75%.
`Cc1ccccc1C(=O)N1CCC(n2nnc3cc(F)ccc32)CC1`: the Percent Effect in experiment [1] is -4.02%; in experiment [2], 5.33%; in experiment [3] it was 12%; in experiment [4], 0.882%; in the experiment on Trypanosoma cruzi, -3.35%; in experiment [5] it was 1.17%. The Percent Effect is 5.02% in [6]; 7.34% in the experiment listed under Homo sapiens; 4.25% in experiment [7]; 11.5% in [8]; -5% in experiment [9].
Take `CCOc1ncccc1NC(=O)c1cc(C)c(C)s1`: the Percent Effect was -7.94% in experiment [1]; 1.39% in experiment [2]; 3.33% in [3]; -1.86% in [4]; -2.82% with Trypanosoma cruzi; -2.21% in experiment [5]. The Percent Effect in [6] is 11.1%; in the experiment listed under Homo sapiens it was 11.6%; in experiment [7], -3.16%; in experiment [8], 2.56%; in experiment [9], -0.429%.
With `Cc1cc2c(=O)n3c(nc2s1)CCN(C(=O)c1scnc1C)CC3`, the Percent Effect in experiment [1] is -1.99%; in experiment [2], 9.46%; in experiment [3], 9.3%; in experiment [4], 2.42%; in the experiment on Trypanosoma cruzi, -1.58%; in experiment [5] it was -5.34%. In addition, the Percent Effect in experiment [6] is 7.49%; in the experiment filed under Homo sapiens, -18%; in experiment [7], -1.07%; in [8] it was 11.7%; in [9] it was -8.95%.
Consider `CN(Cc1ccc(F)cc1)C(=O)NCC1(N2CCOCC2)CCSC1` (stereo unspecified), for which the Percent Effect is 2.92% in [1]; 16.2% in [2]; -0.11% in experiment [3]; 22.3% in experiment [4]; 2.12% with Trypanosoma cruzi; 1.43% in [5]. Further, the Percent Effect in experiment [6] is 15.9%; in the experiment filed under Homo sapiens it was 14.5%; in experiment [7], 3.7%; in [8], 17.1%; in [9] it was -8.64%.
Regarding `CC(=O)NCC(=O)N1CCOC2(CCCN(c3cccnc3)C2)C1` (stereo unspecified), the Percent Effect in [1] is -5.02%; in experiment [2], 2.7%; in experiment [3], -2.24%; in experiment [4] it was 1.82%; in the experiment with Trypanosoma cruzi, -6.05%; in experiment [5], 0.833%. Besides, the Percent Effect in experiment [6] was 15.3%; in the experiment filed under Homo sapiens it was 7.03%; in experiment [7] it was 8.91%; in experiment [8] it was 6.1%; in experiment [9], -2.32%.
In the case of `c1cnn(CCN2CCOC(Cn3cncn3)C2)c1` (stereo unspecified), the Percent Effect in experiment [1] is -1.82%; in experiment [2] it was 17.7%; in [3] it was -6.27%; in [4], -8.37%; with Trypanosoma cruzi it was -0.283%; in experiment [5], 3.8%. Also, the Percent Effect in experiment [6] is 14.3%; in the experiment listed under Homo sapiens it was -0.00724%; in [7], 10.3%; in experiment [8], 24.1%; in [9], -9.31%.
Consider `Cc1ccc(N2CCN(C(=O)COc3nccc(C)n3)CC2)nn1`, for which the Percent Effect in experiment [1] was -4.66%; in experiment [2], 21.9%; in experiment [3], -13.9%; in experiment [4] it was 17.7%; with Trypanosoma cruzi, 7.44%; in experiment [5] it was 6.36%. For the same molecule, the Percent Effect in [6] is 11.4%; in the experiment filed under Homo sapiens, 16%; in experiment [7], 7.53%; in experiment [8], 17.5%; in experiment [9], -9.03%.
